High-throughput results from PubChem.
Shiga inhibitor: A qHTS for Small Molecule Inhibitors of Shiga Toxin | Vero cells, Shiga toxin protein synthesis inhibition reporter | inhibition, % at 38.7 µM | hit rate 9.2% among 290,000; in the data active means inhibition mostly above about 28%, no sharp cut-off; inactive means mostly below about 43%
Pf growth 48h: Primary qHTS for delayed death inhibitors of the malarial parasite plastid, 48 hour incubation. P. falciparum luciferase growth in erythrocytes, 48 h. Potency, µM (top dose mostly 28.7 µM), most hits filed as inhibitors. hit rate 5.9% among 310,000. AID 504832, 2011
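First compound was added to culture medium, then infected red cells at 0.1% parasitemia and 2% hematocrit (final). After incubation at 37 C under 5% CO2, luciferase detection reagent was dispensed and light output recorded.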
Pf growth 96h: Primary qHTS for delayed death inhibitors of the malarial parasite plastid, 96 hour incubation; AID 504834, 2011; P. falciparum luciferase reporter growth, 96 h; Potency, µM (highest dose often 28.7 µM), most hits filed as inhibitors; hit rate 6.9% among 320,000
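Readout is luminescence from an integrated firefly luciferase in P. falciparum. Red cells, 2% hematocrit and 0.05% parasitemia final, were cultured with compound through two parasite generations (96 hours) at 37 C, 5% CO2.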
CHX counter: Cycloheximide Counterscreen for Small Molecule Inhibitors of Shiga Toxin; hit rate 12% among 300,000; max response, %; cell reporter, cycloheximide protein synthesis inhibition counterscreen; AID 2314, 2010; in the data active means max response mostly above about 13%, no sharp cut-off; inactive means mostly below about 14%; further: read at 38.3 µM for the half of the compounds with a filed dose
NS1 function inh: qHTS Assay for Inhibitors of Influenza NS1 Protein Function. Potency, µM (series often up to 46.1 µM). hit rate 0.4% among 270,000; calls by dose curve; further: actives are rising curves; nearly all actives have a fitted effect of over 50% in size
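Read-out: OD600 growth recovery of NS1-expressing budding yeast. Cells grown overnight at 30C in -URA glucose medium, washed, resuspended and diluted 1:100 in 2% galactose assay medium, pH 6.0. Same strain lacking NS1 served as positive control.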
A number is an active result. Sampled rows, rich in hits. Any-hit rate of the full collection: about 21%. Unless noted, the call rests on the fitted dose curve; in most records, active means well fitted inhibition curve with a large enough effect; inconclusive means small, poorly fitted or top-dose-only effect, or another doubt; inactive means no such curve, though single readings can be large or run the other way.

Results for CCCC(C)c1nc(C(N)=O)c2[nH]c(=O)n(-c3ccc(OC)c(OC)c3)c2n1 (configuration not stated) ?
Shiga inhibitor: inactive; Pf growth 48h: inactive; Pf growth 96h: inactive; CHX counter: inactive; NS1 function inh: inactive

Results for Cc1nc(Oc2ccc(S(=O)(=O)N3CCOCC3)cc2Cl)c2c3c(sc2n1)CCCC3 ?
Shiga inhibitor: inactive; Pf growth 48h: inconclusive; Pf growth 96h: 13µM; CHX counter: inactive; NS1 function inh: inactive

What do the screens show for `CCOc1ccccc1N1CCN(C(=S)Nc2ccc(S(=O)(=O)Nc3ncccn3)cc2)CC1`?
Shiga inhibitor: inactive; Pf growth 48h: inactive; Pf growth 96h: inconclusive; CHX counter: inactive; NS1 function inh: inactive

Results for Fc1ccc(NC(=S)NCc2ccc3c(c2)OCO3)cc1 ?
Shiga inhibitor: inactive; Pf growth 48h: inactive; Pf growth 96h: inactive; CHX counter: inactive

How did C=CCN(C(=O)Cc1cccs1)c1nc(-c2ccc(S(C)(=O)=O)cc2)cs1 do in these assays?
Shiga inhibitor: 73; Pf growth 48h: inactive; Pf growth 96h: inactive; CHX counter: 21; NS1 function inh: inactive

What do the screens show for `Cc1ccc(N=C2NC(=O)/C(=C\c3ccco3)S2)cc1`?
Shiga inhibitor: 46; Pf growth 48h: inconclusive; Pf growth 96h: inconclusive; CHX counter: 28; NS1 function inh: inactive

Results for Oc1[nH]c(=S)sc1/C=C1\C(c2ccccc2)=Nc2ccccc21 ?
Shiga inhibitor: inactive; Pf growth 48h: inactive; Pf growth 96h: inactive; CHX counter: inactive; NS1 function inh: inactive

Results for COc1ccc(CC(=O)Nc2ccccc2NC(=O)Cc2ccc(OC)cc2)cc1 ?
Shiga inhibitor: inactive; Pf growth 48h: 6.6µM; Pf growth 96h: inactive; CHX counter: inactive; NS1 function inh: inactive

What do the screens show for `COc1cccc(C(=O)NCCSCc2c(F)cccc2Cl)c1`?
Pf growth 48h: inactive; Pf growth 96h: inconclusive; CHX counter: 22; NS1 function inh: inactive

How did CCOCc1nnc(NC(=O)c2ccc(NC(C)=O)cc2)s1 do in these assays?
Shiga inhibitor: inactive; Pf growth 48h: inactive; Pf growth 96h: inactive; CHX counter: inactive; NS1 function inh: inactive

What do the screens show for `Cc1ccc2cc(CN(CCN3CCCC3)C(=O)Nc3ccccc3)c(=O)[nH]c2c1C`?
Shiga inhibitor: inactive; Pf growth 48h: 10µM; Pf growth 96h: inconclusive; CHX counter: inactive; NS1 function inh: inactive

What do the screens show for `COc1cccc(C(=O)Nc2ccc(N(C)C)cc2)c1OC`?
Shiga inhibitor: 124.3; Pf growth 48h: inactive; CHX counter: 39.4; NS1 function inh: inactive

What do the screens show for `CN(C)CCCN=c1c2ccccc2n(C)c2[nH]c(=O)n(C)c(=O)c12`?
NS1 function inh: inactive

How did Nc1c(C(=O)NCc2ccco2)nnn1-c1ccccc1 do in these assays?
Shiga inhibitor: 71; Pf growth 48h: inactive; Pf growth 96h: inactive; CHX counter: 42; NS1 function inh: inactive

Results for Nc1nc2nccc(-c3ccc(Cl)cc3)n2n1 ?
Shiga inhibitor: 42; Pf growth 48h: inconclusive; CHX counter: 44; NS1 function inh: inactive

How did O=C(N/N=C/c1cc(Cl)c(O)c(Cl)c1)c1cc2c(ccc3ccccc32)o1 do in these assays?
Shiga inhibitor: inactive; Pf growth 48h: 11.7µM; Pf growth 96h: inconclusive; CHX counter: 36.9; NS1 function inh: inactive

How did CN(CCO)C(=O)c1ccc(-c2nn(C)c(=O)c3ccccc23)cc1 do in these assays?
Shiga inhibitor: inactive; Pf growth 48h: inactive; Pf growth 96h: inactive; CHX counter: inactive; NS1 function inh: inactive

What do the screens show for `CCOC(=O)C1=C(C)N=C2SC(C(=O)OC)=CC(=O)N2C1c1ccc(OC)cc1` (configuration not stated)?
Shiga inhibitor: inactive; Pf growth 48h: inconclusive; Pf growth 96h: inactive; CHX counter: inactive

How did CSc1ccc(/C=C/C(=O)OCC(=O)N(C)CCC#N)cc1 do in these assays?
Shiga inhibitor: 31; Pf growth 48h: inactive; Pf growth 96h: inactive; CHX counter: 20

Results for CCOC(=O)c1[nH]c2ccc(C)cc2c1N ?
Shiga inhibitor: 61.3; Pf growth 48h: inactive; Pf growth 96h: inactive; CHX counter: 27.1; NS1 function inh: inactive

How did Cc1cc(C2=NNC(=NC3CC3)SC2)c(C)n1Cc1ccco1 do in these assays?
Shiga inhibitor: 137; Pf growth 48h: inactive; Pf growth 96h: inconclusive; CHX counter: 95; NS1 function inh: inactive

What do the screens show for `O=[N+]([O-])c1ccc(NS(=O)(=O)c2cccc3cccnc23)cc1`?
Pf growth 48h: inactive; Pf growth 96h: 12µM; CHX counter: inactive; NS1 function inh: inactive

What do the screens show for `Nc1nc(SCC(=O)O)[nH]c(=O)c1N`?
NS1 function inh: inactive

What do the screens show for `O=C1CCCC(=O)C1C(=O)C1CCN(S(=O)(=O)c2ccccc2)CC1`?
Shiga inhibitor: inactive; Pf growth 48h: inactive; Pf growth 96h: inactive; CHX counter: inactive; NS1 function inh: inactive
